{"source": "the supplement of paper PMC10981050", "note": "Where a name gives a salt, the structure may show the parent alone."}
{"tested_on": "MOLM14", "experiment": "cell viability relative to vehicle control; higher = less cytotoxic", "conditions": "10 µM; SRSF2 genotype: SRSF2 P95H/wt", "in_short": "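After removal of identity-inconsistent compounds, the Selleck bioactive, kinase and epigenetic probe libraries were screened on CRISPR-edited mutant clones and isogenic wild-type clones of four leukaemia lines. Plates were 384-well, each well holding 2000 cells in 50 µL medium and receiving a single 10 µM acoustically dispensed dose. CellTiter-Glo luminescence was read 48 h later, after the supernatant was taken off. Genedata Screener was used to express viability as percent of the on-plate vehicle control.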", "units": {"cell viability": "%"}}
{"compound": "Cc1csc(-c2nnc(Nc3ccc(Oc4ncccc4-c4ccnc(N)n4)cc3)c3ccccc23)c1", "cell viability": 53.3}
{"compound": "CN1CCC(c2c(O)cc(O)c3c(=O)cc(-c4ccccc4Cl)oc23)C(O)C1", "note": "(stereo not given) [Flavopiridol (Alvocidib) HCl]", "cell viability": 3.87}
{"compound": "Cc1ccc(C(C)C)c(O)c1", "note": "[Thymol]", "cell viability": 97.1}
{"compound": "CN1CCN(c2ccc(Nc3cc(-c4cccc(-n5ccc6cc(C7CC7)cc(F)c6c5=O)c4CO)cn(C)c3=O)nc2)CC1", "cell viability": 0.81}
{"compound": "NS(N)(=O)=O", "note": "[Sulfamide]", "cell viability": 102}
{"compound": "COc1ccc(Oc2cc(C)c(-c3csc(NC(=O)c4ccncc4)n3)c(C)c2)cc1", "cell viability": 42.4}
{"compound": "Cc1c(O)c(=O)ccn1C", "note": "[Deferiprone]", "cell viability": 87}
{"compound": "CCCCCCNC(=O)n1cc(F)c(=O)[nH]c1=O", "note": "[Carmofur]", "cell viability": 42.2}
{"compound": "C[C@@H]1COCCN1c1cc(C2([S@](C)(=N)=O)CC2)nc(-c2cc[nH]c3nccc2-3)n1", "cell viability": 11.1}
{"compound": "Cc1nc(Nc2cnn(C3CCNCC3)c2)nc2c1N(C)C(=O)c1cc3ccccc3cc1N2C", "cell viability": 15.9}
{"compound": "CCCOc1ccc2[nH]c(NC(=O)OC)nc2c1", "note": "[Oxibendazole]", "cell viability": 10.9}
{"compound": "COC1=CC(=O)c2ccccc2C1=O", "note": "[2-Methoxy-1,4-naphthoquinone]", "cell viability": 31.2}
{"compound": "CC(=O)c1ccc2c(c1)c1cc(C(C)=O)ccc1n2CCNC(C)C", "cell viability": 2.29}
{"compound": "CC(C(=O)O)c1ccc2c(c1)CC(=O)c1ccccc1S2", "note": "(stereo not given) [Zaltoprofen]", "cell viability": 99.1}
{"compound": "CC(C)Oc1ccc(C(=O)N[C@H](CNC(=O)CN(C)C)Cc2ccc(-c3cn4cccc([C@H](C)O)c4n3)cc2)cc1Cl", "cell viability": 9.14}
{"compound": "NC(=O)c1cccc2cn(-c3ccc([C@@H]4CCCNC4)cc3)nc12", "note": "[MK-4827(Niraparib) tosylate]", "cell viability": 21.4}
{"compound": "O=C(O)Cc1ccccc1Nc1c(Cl)cccc1Cl", "note": "[Diclofenac Sodium]", "cell viability": 108}
{"compound": "C#CC1(O)CC[C@H]2[C@@H]3CCC4=CC(=O)CC[C@@H]4[C@H]3CC[C@@]21CC", "note": "(stereo not given in full) [Norgestrel]", "cell viability": 98.2}
{"compound": "COC(=O)C1=C(C)NC(C)=C(C(=O)OCCN2CCN(C(c3ccccc3)c3ccccc3)CC2)C1c1cccc([N+](=O)[O-])c1", "note": "(stereo not given) [Manidipine (Manyper)]", "cell viability": 73.9}
{"compound": "CN(C)N(C)C(=O)[C@@]1(Cc2ccccc2)CCCN(C(=O)[C@@H](Cc2c[nH]c3ccccc23)NC(=O)C(C)(C)N)C1", "note": "[Anamorelin]", "cell viability": 76.5}
{"compound": "O=C(O)CCCCC(CCSCc1ccccc1)SCc1ccccc1", "note": "(stereo not given)", "cell viability": 100}
{"compound": "COc1ccc(C(=O)C(=O)c2ccc(OC)cc2)cc1", "cell viability": 100}
{"compound": "CNC(=O)c1cc(Oc2ccc(NC(=O)Nc3ccc(Cl)c(C(F)(F)F)c3)cc2)ccn1", "note": "[Sorafenib Tosylate]", "cell viability": 9.9}
{"compound": "C[C@@H](O)[C@H]1C(=O)N2C(C(=O)O)=C(S[C@@H]3CN[C@H](C(=O)N(C)C)C3)[C@H](C)[C@H]12", "note": "[Meropenem]", "cell viability": 103}
{"compound": "COC(=O)C1=C(C)NC(C)=C(C(=O)OCC(C)C)C1c1ccccc1[N+](=O)[O-]", "note": "(stereo not given) [Nisoldipine]", "cell viability": 41.7}
{"compound": "COc1cccc(/C=N/N(C(=O)C(F)(F)F)c2ccc(C)cc2C)c1", "cell viability": 98.5}
{"compound": "CN(CC(=O)N(Cc1ccc(C2CCCCC2)cc1)c1ccc(C(=O)O)cc1)S(=O)(=O)c1c(F)c(F)c(F)c(F)c1F", "cell viability": 0.37}
{"compound": "C=CC(=O)Nc1cccc(Oc2nc(Nc3ccc(N4CCN(C)CC4)cc3)ncc2Cl)c1", "cell viability": -0.04}
{"compound": "CO[C@@]12[C@H](COC(N)=O)C3=C(C(=O)C(C)=C(N)C3=O)N1C[C@@H]1N[C@@H]12", "note": "[Mitomycin C]", "cell viability": 0.73}
{"compound": "Clc1cccc(-c2nnnn2Cc2cccnc2)c1Cl", "cell viability": 101}
{"compound": "Cc1cccc(Nc2ccncc2S(=O)(=O)NC(=O)NC(C)C)c1", "note": "[Torsemide (Demadex)]", "cell viability": 105}
{"compound": "O=c1cc(-c2ccc(O)cc2)oc2cc(O)c([C@@H]3O[C@H](CO)[C@@H](O)[C@H](O)[C@H]3O)c(O)c12", "note": "[Isovitexin]", "cell viability": 95.1}
{"compound": "C=C1[C@@H]2CC[C@@H](C2)C1(C)C", "note": "[Camphene]", "cell viability": 95}
{"compound": "CN(C)c1cccc(-c2c3c(=O)n(-c4ccccc4Cl)[nH]c3cc(=O)n2C)c1", "cell viability": 104}
{"compound": "CO[C@H]1C[C@@H]2CC[C@@H](C)[C@@](O)(O2)C(=O)C(=O)N2CCCC[C@H]2C(=O)O[C@H]([C@H](C)C[C@@H]2CC[C@H](n3cnnn3)[C@H](OC)C2)CC(=O)[C@H](C)/C=C(\\C)[C@@H](O)[C@@H](OC)C(=O)[C@H](C)C[C@H](C)/C=C/C=C/C=C/1C", "note": "[Zotarolimus (ABT-578)]", "cell viability": 60.8}
{"compound": "CCC(=O)OCC(=O)[C@@]1(OC(=O)CC)[C@@H](C)C[C@H]2[C@@H]3CCC4=CC(=O)C=C[C@]4(C)[C@@]3(F)[C@@H](O)C[C@@]21C", "note": "[Betamethasone Dipropionate (Diprolene)]", "cell viability": 94.5}
{"compound": "O=C(O)c1cc(I)ccc1NC(=O)[C@H](Cc1ccccc1)NCc1ccccc1", "cell viability": 99}
{"compound": "C=CC(=O)N1CC[C@@H](Oc2nc(Nc3ccc(N4CCC(N5CCN(C)CC5)CC4)cc3)c(C(N)=O)nc2CC)C1", "note": "[ASP8273 (Naquotinib)]", "cell viability": 8.47}
{"compound": "O=c1c(-c2ccc(O)cc2)coc2c([C@@H]3O[C@H](CO)[C@@H](O)[C@H](O)[C@H]3O)c(O)ccc12", "note": "[Puerarin (Kakonein)]", "cell viability": 102}
{"compound": "COc1ccc(-n2nc(C(N)=O)c3c2C(=O)N(c2ccc(N4CCCCC4=O)cc2)CC3)cc1", "note": "[Apixaban]", "cell viability": 107}
